Reference: PubChem BioAssay (NCI)
Compounds without any hit were thinned out: in the full panel of roughly 83,000, 20% have a hit.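 Cells were grown in 96-well plates and exposed to the test compound at a single concentration for 48 hours; results are reported as percent growth, with values below 10 considered active.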 The source made the active and inactive calls.

Experiments:
Test in all cases: NCI-60 one-dose screen, 48 h (100 = growth as untreated, 0 = no growth, -100 = all killed)
Conditions in all cases: 10 µM unless noted
[1] = system: HCT-15 colon
[2] = system: HT29 colon
[3] = system: SNB-75 CNS
[4] = system: SNB-19 CNS
[5] = system: U251 CNS
[6] = system: PC-3 prostate
[7] = system: SK-MEL-5 melanoma
[8] = system: UACC-62 melanoma
[9] = system: LOX IMVI melanoma
[10] = system: SK-MEL-28 melanoma
[11] = system: SK-MEL-2 melanoma
[12] = system: EKVX NSCLC
[13] = system: SN12C renal
[14] = system: UO-31 renal
[15] = system: TK-10 renal
[16] = system: ACHN renal
[17] = system: CAKI-1 renal
[18] = system: A498 renal
[19] = system: CCRF-CEM leukemia
[20] = system: MOLT-4 leukemia

Measured: growth

O=C(Nn1c2c(sc1=Nc1ccccc1)C(=O)c1ccccc1C2=O)c1cc2ccc1CCc1ccc(cc1)CC2
inactive: [1] 51.3% | [2] 91.8% | [3] 36.3% | [4] 60.7% | [5] 82.6% | [6] 66.3% | [7] 39.7% | [8] 70.8% | [9] 62.2% | [10] 92.4% | [11] 75.2% | [12] 70.4% | [13] 70.2% | [14] 33.6% | [15] 108% | [16] 42.7% | [17] 32.1% | [18] 93.7% | [19] 79.8% | [20] 83.3%

N#Cc1cnc(NCCc2ccncc2)nc1-n1cnc2ccccc21
inactive: [1] 36.8% | [2] 49% | [3] 82.6% | [4] 94.7% | [5] 58.7% | [6] 64.1% | [7] 79.8% | [8] 48.5% | [9] 41.2% | [10] 80.9% | [11] 34.6% | [12] 72.6% | [13] 65.1% | [14] 33.3% | [15] 20.4% | [16] 26.1% | [18] 29.6% | [19] 77.2% | [20] 47.3%
active: [17] 8.54%

C=C1C(=O)O[C@H]2[C@H]1CC/C(COC(=O)CSCCSCC(=O)OC/C1=C/CC[C@@]3(C)O[C@H]3[C@H]3OC(=O)C(=C)[C@@H]3CC1)=C\CC[C@@]1(C)O[C@@H]21
active: [1] -18.1% | [2] 0.0255% | [5] 7.29% | [6] 1.19% | [9] -53.3% | [10] 4.71% | [13] -10.4% | [14] 7.85% | [16] 2.6% | [17] 9.17% | [19] -41.5% | [20] -22.5%
inactive: [3] 56.6% | [4] 55.9% | [7] 78.4% | [8] 25.6% | [11] 70% | [12] 11% | [15] 16.6% | [18] 88.7%

COc1cc(CNS(=O)(=O)c2ccc(C)cc2)ccc1OCc1cn(-c2ccc(F)cc2)nn1
inactive: [1] 92.5% | [2] 85.1% | [3] 81% | [4] 102% | [5] 97.3% | [6] 83.6% | [7] 56.7% | [8] 71.8% | [9] 102% | [10] 87.9% | [11] 104% | [12] 80.3% | [13] 92.2% | [14] 63.9% | [15] 116% | [16] 93.2% | [17] 89.6% | [18] 54.1% | [19] 79.9% | [20] 78.2%

CCCCCCCCCCCCCCCC(N)c1ccccc1 (stereo not given)
inactive: [3] 66.2% | [4] 23.9% | [7] 87.8% | [8] 79.2% | [10] 85.3% | [11] 70.8% | [12] 25.3% | [13] 28% | [14] 26.2% | [15] 52.2% | [18] 60.8%
active: [1] -73.9% | [2] -65.3% | [5] -93.2% | [6] 5.14% | [9] -100% | [16] -50.3% | [17] 9.49% | [19] -1.76% | [20] -38.6%

O=C(OCc1ccc2c(Cl)cc(Cl)c(O)c2n1)n1cncn1
inactive: [1] 19.3% | [2] 72.6% | [3] 44.9% | [4] 30.5% | [5] 16.3% | [6] 42.5% | [7] 15.4% | [10] 35.5% | [11] 36.6% | [12] 26.4% | [13] 37.2% | [14] 15.2% | [15] 61.7% | [16] 25.3% | [17] 13.6% | [18] 64.9% | [19] 24.2% | [20] 18.3%
active: [8] -3.18% | [9] 9.57%

O=C(/C=C/c1cccs1)c1ccc(Cl)nc1
inactive: [1] 100% | [2] 101% | [3] 95.2% | [4] 102% | [5] 99.9% | [6] 104% | [7] 104% | [8] 97.2% | [9] 102% | [10] 105% | [11] 98% | [12] 102% | [13] 103% | [14] 93.5% | [15] 84.2% | [16] 106% | [17] 94% | [18] 85.6% | [19] 91.4% | [20] 99.6%

O=C1Nc2ccccc2/C1=C\c1nc(-c2ccccc2F)n2ccccc12
inactive: [1] 42.3% | [2] 11.6% | [4] 45.8% | [6] 44.1% | [7] 37.8% | [8] 38.8% | [9] 13.6% | [10] 69.3% | [12] 47.6% | [13] 14.5% | [19] 79% | [20] 70.6%
active: [3] -68.2% | [5] -3.26% | [11] -6.84% | [14] -16.2% | [15] -6.87% | [16] -58.5% | [17] -13.9% | [18] -10.4%

Oc1c(Cl)cc(Cl)cc1/C=N/Nc1nnc(N/N=C/c2cc(Cl)cc(Cl)c2O)c2ccccc12
active: [7] -46.8% | [9] -52.3% | [14] 0.684% | [16] 7.55% | [17] -34.7% | [18] -2.98% | [20] 5.23%
inactive: [1] 20.6% | [2] 23.7% | [3] 13% | [4] 12.8% | [5] 21% | [6] 16.3% | [8] 13.2% | [10] 22.9% | [11] 51.2% | [12] 10.2% | [13] 20% | [15] 37.8% | [19] 14%

Fc1ccc(-c2nn(-c3ccccc3)cc2-c2nc3ccccc3o2)cc1
inactive: [1] 33.9% | [2] 99.6% | [3] 119% | [4] 67.3% | [5] 33.4% | [6] 51.6% | [7] 57.9% | [8] 74.9% | [9] 24.7% | [10] 108% | [11] 125% | [12] 84% | [13] 60.1% | [14] 60.6% | [15] 126% | [16] 53.9% | [17] 82.1% | [18] 45.4% | [19] 66.4% | [20] 73.7%

COc1ccc(/C=N/NC(=O)CCN2c3ccccc3Sc3ccccc32)cc1
inactive: [1] 43.9% | [2] 57% | [3] 80.1% | [4] 75.4% | [5] 91.5% | [6] 61.4% | [7] 70.4% | [8] 63% | [9] 60.9% | [10] 80.9% | [11] 95.6% | [12] 79.7% | [13] 88.1% | [14] 66.5% | [15] 111% | [16] 86.6% | [17] 41.5% | [18] 55.7% | [19] 82.7% | [20] 97.8%

COc1cc(-c2nc3cc(Cl)c(Cl)cc3[nH]2)ccc1OCC(=O)N=Nc1c(O)[nH]c2ccc([N+](=O)[O-])cc12
inactive: [1] 103% | [2] 110% | [3] 92.7% | [4] 43.9% | [5] 22% | [6] 56.5% | [7] 85.1% | [8] 95.2% | [9] 78.7% | [10] 82% | [11] 102% | [12] 96.2% | [13] 81.2% | [14] 91.1% | [15] 124% | [16] 104% | [17] 97.2% | [18] 109% | [19] 21.6% | [20] 74.2%

COC(=O)c1c2c(c[n+]([O-])c1C)C(=O)C(NCc1ccccc1)=CC2=O
inactive: [15] 39%
active: [1] -60.1% | [2] -0.488% | [3] -97.9% | [4] -23.8% | [5] -57.4% | [6] -11.1% | [7] -97% | [8] -78.5% | [9] -30.1% | [10] -29.3% | [11] -44.4% | [12] -45.1% | [13] -78.9% | [14] -14.8% | [16] -18.4% | [17] 3.84% | [18] -4.89% | [19] 2.92% | [20] -29.4%

C=C1CC[C@@H]2[C@](C)(COC(C)=O)[C@H](OC(C)=O)CC[C@@]2(C)[C@@H]1CC(Sc1ccccc1)C1=CCOC1=O (stereo not given in full)
inactive: [3] 87% | [4] 51.8% | [5] 22.9% | [6] 36.4% | [7] 13.5% | [12] 57.7% | [14] 35.6% | [15] 11.4% | [17] 90.6% | [18] 86.3%
active: [1] -38.4% | [2] -39.3% | [8] -1.75% | [9] -83.9% | [10] 6.34% | [11] -1.66% | [13] 1.3% | [16] -13.7% | [19] -5.24% | [20] -3.93%

C=CC(=O)NCc1ccc(Nc2nccc(-c3ccc(N4CCCC4)c(C#N)c3)n2)cc1
active: [2] 7.08% | [17] -1.86%
inactive: [1] 19.7% | [3] 20.3% | [4] 58.6% | [5] 38.1% | [6] 32.4% | [7] 35.7% | [8] 33.8% | [9] 47.2% | [10] 45.5% | [11] 35.8% | [12] 62.8% | [13] 41.3% | [14] 17.5% | [15] 37.3% | [16] 20.4% | [18] 54% | [19] 49.1% | [20] 20%
